Experimental data: PubChem BioAssay (Tox21)
Records with an inconclusive call do not appear. A call without a number means that no potency is given here. Activity calls are given as the source filed them. Calls come from the whole dose curve; as a rule, active = well fitted cell-killing curve with a large enough effect in the repeat runs; inconclusive = weak or mixed curves; inactive = flat fitted curve, though single readings scatter.

Test: qHTS assay to identify small molecule antagonists of the estrogen related receptor (ERR) signaling pathway - cell viability counter screen (AID 1224818);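 note: viability measured after 17.5 h of compound exposure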
Method in brief: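 ERR cells, 2,000 per well, compound added after 6 h and incubated 17.5 h at 37 C. Viability read by CellTiter-Fluor fluorescence after a further 30 min at 37 C.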
Potency is the fitted concentration of half-maximal effect.

SMILES	Potency
NC1CONC1=O (configuration not stated)	inactive
CN1C2CC(OC(=O)[C@H](CO)c3ccccc3)CC1C1OC12 (some centres not stated)	inactive
CNc1cc(NS(=O)(=O)c2ccc(N)cc2)nc(NC)n1	inactive
C[C@@H]1C(=O)NC2=Nc3cccc(Cl)c3CN21	inactive
CN1CCc2cccc3c2C1Cc1ccc(O)c(O)c1-3 (configuration not stated)	inactive
COCc1nc2c([nH]1)c(=O)n(C)c(=O)n2CC(C)C	inactive
Oc1ccc(Cn2cc[nH]c2=S)cc1	inactive
c1ccc(C(NCc2cccnc2)(c2ccccc2)c2ccccc2)cc1	inactive
O=C(O)Cc1c[nH]c2ccc(O)cc12	inactive
CCCCCC(O)CCCC(=O)O (configuration not stated)	inactive
COc1ccccc1N1CCN(CCN2C(=O)CC3(CCCC3)CC2=O)CC1	inactive
Cc1cc(Cn2cnc3c2C[C@@H](C(=O)O)N(C(=O)C(c2ccccc2)c2ccccc2)C3)ccc1N	inactive
O=Nc1c(-c2c(O)[nH]c3cc(Br)ccc23)[nH]c2ccccc12	16.2 µM (active)
CC(=O)NC[C@H]1CN(c2ccc(N3CCOCC3)c(F)c2)C(=O)O1	inactive
N[C@H](C(=O)O)[C@H](O)C(=O)O	inactive
COc1cc2nc(N3CCCN(C)CC3)nc(NC3CCN(Cc4ccccc4)CC3)c2cc1OC	24.6 µM (active)
COc1ccccc1N1CCN(CCN(C(=O)C2CCCCC2)c2ccccn2)CC1	inactive
Brc1ccc([C@H]2CN3CCSC3=N2)cc1	inactive
CNCCC(Oc1ccccc1C)c1ccccc1 (configuration not stated)	inactive
CN1CCN(c2nc3cc(C(F)(F)F)ccc3n3cccc23)CC1	inactive
N.N.O=C(O)C1(C(=O)O)CCC1.[Pt+2]	inactive
CC[C@H]1OC(=O)[C@H](C)C(O[C@H]2C[C@@](C)(OC)[C@@H](O)[C@H](C)O2)[C@H](C)[C@@H](OC2O[C@H](C)C[C@H](N(C)C)[C@H]2O)[C@](C)(O)C[C@@H](C)CN(C)[C@H](C)[C@@H](O)[C@]1(C)O (some centres not stated)	inactive
